HT1080NT lethal: qHTS for induction of synthetic lethality in tumor cells producing 2HG: qHTS for the HT-1080-NT fibrosarcoma cell line | HT-1080-NT fibrosarcoma viability, CellTiter-Glo ATP luminescence, 48 h | Potency, µM (series often up to 46.1 µM), for the others: at the highest dose activity, negative = less viability, usual class: cytotoxic | 360,000 compounds, 1.6% hits;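 also: NT is the 2HG producing partner of a matched IDH1 knockdown line; 0% = DMSO-treated cells and -100% = media-only wells without cells; nearly all actives have a fitted effect of over 55% in size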
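HT-1080-NT; 750 cells/well; 5% FBS RPMI; 48 h compound, 37 degrees C; CellTiter-Glo luminescence; curve fitting and curve-class assignment.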
HT1080 IDH1KD tx: qHTS for induction of synthetic lethality in tumor cells producing 2HG: qHTS for the HT-1080-IDH1KD cell line; 360,000 compounds, 2% hits; AID 686971, 2013; Potency, µM (top dose mostly 46.1 µM), without a hit: at the top dose activity, negative = toxicity, hits mostly cytotoxic; HT-1080 IDH1 knockdown viability, ATP luminescence, 48 h;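 also: 0% = DMSO wells and -100% = cell-free medium wells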
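% activity derives from luminescence (CellTiter-Glo), normalised to DMSO and no-cell wells. HT-1080-IDH1KD cells, 750/well, had 48 h compound exposure at 37 °C.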
KB-V1 MDR tox: qHTS assay for MDR1-selective chemotherapeutics: Primary screen using the drug-selected MDR subline cells KB-V1; KB-V1 MDR cells viability, CellTiter-Glo, 72 h; Potency, µM (highest dose often 46.1 µM), hits mostly cytotoxic; 400,000 compounds, 3.4% hits; also: nearly all actives have a fitted effect of over 60% in size
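KB-V1, DMEM (no phenol red) + 10% FBS; cpd pin-transferred, titration series; 72 h, 37 degrees C; CellTiter-Glo, luminescence. Data normalized, curve-fit.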
KB-3-1 tox: qHTS assay for MDR1-selective chemotherapeutics: Primary screen using the parental adenocarcinoma cell KB-3-1; KB-3-1 viability, CellTiter-Glo ATP luminescence, 72 h; Potency, µM (doses to about 46.1 µM), usual class: cytotoxic; 400,000 compounds, 1.4% hits; also: nearly all actives have a fitted effect of over 60% in size
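Cytotoxicity in the drug-sensitive parental line KB-3-1 was scored as loss of CellTiter-Glo luminescence following 72 h incubation with compound. Values come from curve fitting of normalized concentration-response data.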
DT40 TDP1 no CPT: qHTS for Inhibitors of human tyrosyl-DNA phosphodiesterase 1 (TDP1): qHTS in cells in absence of CPT. DT40 Tdp1-/- hTDP1 cells, no CPT, ATP luminescence, 48 h. Potency, µM (series often up to 46.2 µM), inactives show top-dose activity change, negative = growth inhibition, most hits filed as inhibitors. 420,000 compounds, 15% hits; also: nearly all actives have a fitted effect of over 55% in size
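Camptothecin absent (DMSO only). Human TDP1-complemented DT40 knockout cells, 400 cells/well, 37 °C for minimum 48 hr; ATP measured via CellTiter-Glo, 30 min dark incubation, luminescence.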
TDP1 cell CPT: qHTS for Inhibitors of human tyrosyl-DNA phosphodiesterase 1 (TDP1): qHTS in cells in presence of CPT. 420,000 compounds, 12% hits. chicken DT40 Tdp1-/-;hTDP1 cells + 20 nM CPT, ATP luminescence, 48 h. AID 686979, 2013. Potency, µM (highest dose often 46.2 µM), for inactives: at the highest dose activity change, negative = growth inhibition, hits mostly inhibitors; also: nearly all actives have a fitted effect of over 55% in size
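Chicken DT40 Tdp1-/- cells stably complemented with human TDP1 were seeded at 400 cells/well in medium containing 20 nM camptothecin, exposed to pin-transferred compounds, and grown at 37 °C for at least 48 hr. Viability was read as ATP luminescence.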
* = called active by the depositor; i = inactive; ? = inconclusive; . = no result given; [ ] = dose if it differs, or a comment. Compounds with a hit are over-represented: about 19% of the library has one in this group of screens. Calls follow the shape of the dose curve; as a rule, active = well fitted curve in the direction sought with a large enough effect; inconclusive = small, poorly fitted or top-dose-only effect, or another doubt; inactive = no such curve, though single readings can be large; an effect the other way counts as inactive or inconclusive. Unless noted, % is scaled to controls: 0 for no effect and ±100 for the full control effect; potency is read from the fitted curve at half-maximal effect.

SMILES	HT1080NT lethal	HT1080 IDH1KD tx	KB-V1 MDR tox	KB-3-1 tox	DT40 TDP1 no CPT	TDP1 cell CPT
COc1ccc(OCC(=O)Nc2nnc(S(=O)(=O)N3CCc4ccccc43)s2)cc1	.	.	i	i	?	?
Cn1c(-c2ccc3c(c2)OCO3)cnc1NCc1ccc(Cl)cc1	-4.7%	-0.1%	i	i	18.4µM*	?
Cc1cc2nc(-c3ccc(NC(=O)c4ccc(OCC(C)C)cc4)cc3)oc2cc1C	.	.	.	.	3.9%	-0.6%
N=C(N)SCc1ccc(Cl)c2ccccc12	-13.5%	-8.8%	23.1µM*	i	?	?
Cc1ccccc1NC(=O)c1c(C)oc2ccc(O)c(CN3CCN(C)CC3)c12	.	.	i	i	?	16.4µM*
O=C(NCCN1CCC(n2c(=O)[nH]c3ccccc32)CC1)c1c(F)cccc1F	3.6%	6.2%	?	?	-32.5%	-23.3%
CCN1CCN(c2ncnc3scc(-c4ccc(C)cc4)c23)CC1	-10.9%	-4.1%	i	i	?	?
COC1C(CO)OC(n2c3c(Cl)cccc3c3c4c(c5c6cccc(Cl)c6[nH]c5c32)C(=O)NC4=O)C(O)C1O (stereo not drawn)	4.61µM*	5.8µM*	i	8.2µM*	2.59µM*	0.517µM*
COc1ccc(OCC(O)Cn2ccnc2C)cc1 (stereo not drawn)	4.9%	10.5%	i	i	-25.9%	-2.4%
CCCCc1ccc(S(=O)(=O)NCCc2ccncc2)cc1	-1.7%	-18.9%	i	i	11.6µM*	23.1µM*
O=C(Nc1ccc(F)c(Cl)c1)c1cc(C2CCCCN2C(=O)C2CC2)on1 (stereo not drawn)	-4.9%	-27.0%	i	i	14.6µM*	25.9µM*
CCOC(=O)c1c(C)[nH]c(C(=O)COC(=O)C2(C)CC2(Cl)Cl)c1C (stereo not drawn)	13.1%	?	13µM*	i	5.2%	-8.4%
CCN(CC(=O)Nc1ccc(NC(C)=O)cc1)C(=O)c1ccc(N2C(=O)c3ccccc3C2=O)cc1	-0.4%	3.8%	i	i	-7.5%	7.7%
O=C(CCl)Nc1ccc(N=Nc2ccccc2)cc1	?	-3.2%	i	i	?	2.91µM*
Cc1sc2ncnc(NCC(O)c3ccc([N+](=O)[O-])cc3)c2c1C (stereo not drawn)	?	?	?	?	2.91µM*	7.31µM*
O=C(Nc1ccc(O)c2c(=O)cc(-c3cccc(Cl)c3)oc12)c1ccccc1Cl	-3.5%	3.0%	i	i	20.6µM*	?
COc1ccc(CNn2c(-c3cccs3)nc3ccccc3c2=O)cc1OC	-27.2%	-27.8%	23.1µM*	i	10.3µM*	7.31µM*
CCOC(=O)c1c(C)[nH]c(C(=O)CSc2nc3ccccc3o2)c1C	0.6%	10.2%	i	i	-27.6%	-26.7%
COc1cc2c(NC3CCN(C)CC3)nc(N3CCCN(C)CC3)nc2cc1OCCCN1CCOCC1	.	.	i	?	11.2µM*	7.94µM*
CC(=O)c1cccc(-c2ccnc3c2CC(C(=O)NCc2ccc(N4CCN(C)CC4)cc2)O3)c1 (stereo not drawn)	-12.2%	-8.9%	i	i	?	-39.6%
COc1ccc(C2NC(=O)NC(c3ccccc3)=C2c2nc3ccccc3s2)cc1 (stereo not drawn)	?	?	?	i	?	14.1µM*
CN(C)c1ccc(CNc2ccc3c(c2)ncn3C)cc1	-8.1%	?	i	i	23.1µM*	14.6µM*

From PubChem
